Measurements published in PubChem BioAssay (NCATS).
Records with an inconclusive call do not appear. Active and inactive are the calls of the source. Calls follow the shape of the dose curve; as a rule, active = well fitted cell-killing curve with a large enough effect; inconclusive = small, poorly fitted or top-dose-only effect; inactive = flat fitted curve, though single readings scatter.

Assays:
[1] = Cell Viability - LYMP2-002 (AID 977); conditions: LYMP2-002 lymphoblastoid cell viability, qHTS; series mostly up to 92.2 µM;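 also: compound exposure lasted 24 h at 37 °C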
Procedure, shortened: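 In this qHTS viability screen, 2500 human lymphoblastoid cells per well receive compound for 24 hr at 37 C, and luciferase-based ATP luminescence gives the viability signal. Tetraoctylammonium bromide serves as positive control.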

[2] = Cell Viability - LYMP2-006 (AID 978); conditions: LYMP2-006 lymphoblastoid cell viability, qHTS; series mostly up to 92.2 µM;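 also: cells exposed to compound for 24 hours; nearly all actives have a fitted effect of over 60% in size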
Procedure, shortened: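 Human lymphoblastoid cells (LYMP2-006), 2500/well in complete medium, were treated with compound for 24 hr at 37 C. Cellular ATP was read by CellTiter-Glo luminescence after 30 min, and AC50 values came from Hill-equation fits of concentration-response data.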

[3] = Cell Viability - LYMP2-007 (AID 979); conditions: LYMP2-007 lymphoblastoid cell viability; series mostly up to 92.2 µM;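 also: cells exposed to compound for 24 h before reading; nearly all actives have a fitted effect of over 60% in size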
Procedure, shortened: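 qHTS cytotoxicity: 2500 cells/well, 5 hr 37 C settle, compound 24 hr 37 C, CellTiter-Glo 30 min RT, luminescence. Decrease in ATP = toxicity. AC50 by standard Hill equation; tetraoctylammonium bromide positive control.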

[4] = Cell Viability - LYMP2-008 (AID 980); conditions: LYMP2-008 lymphoblastoid cell viability, qHTS; series mostly up to 92.2 µM; also: nearly all actives have a fitted effect of over 60% in size
Procedure, shortened: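 Luminescent ATP read-out (CellTiter-Glo, 30 min RT) after 24 hr compound exposure at 37 C of human lymphoblastoid cells in complete medium. Decrease in ATP taken as cytotoxicity; AC50 derived by standard Hill fit of qHTS concentration-response data.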

[5] = Cell Viability - LYMP2-010 (AID 981); conditions: LYMP2-010 lymphoblastoid cell viability, qHTS; series mostly up to 92.2 µM;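 also: cells exposed to compound for 24 hours at 37 °C; nearly all actives have a fitted effect of over 55% in size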
Procedure, shortened: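 qHTS cytotoxicity, 1536-well: 2500 cells/well, 5 hr settle, 24 hr compound at 37 C, CellTiter-Glo 30 min RT, luminescence read. Decrease in ATP = toxicity; AC50 via standard Hill equation. Positive control tetraoctylammonium bromide.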

[6] = Cell Viability - LYMP2-012 (AID 982); conditions: LYMP2-012 lymphoblastoid cell viability qHTS; series mostly up to 92.2 µM;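 also: cellular ATP by luciferase luminescence where a drop means cytotoxicity; cells exposed to compound for one day before reading; nearly all actives have a fitted effect of over 55% in size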
[7] = Cell Viability - LYMP2-014 (AID 983); conditions: LYMP2-014 lymphoblastoid cells, viability qHTS; series mostly up to 92.2 µM; also: nearly all actives have a fitted effect of over 50% in size
Procedure, shortened: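 2500 cells/well, 5 hr 37 C; cpd 24 hr 37 C, complete medium; CellTiter-Glo 30 min RT, luminescence; ATP loss = toxicity; AC50 via Hill eqn; tetraoctylammonium bromide positive control.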

[8] = Cell Viability - LYMP2-016 (AID 984); conditions: LYMP2-016 lymphoblastoid cell viability, qHTS; series mostly up to 92.2 µM;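 also: cells exposed to compound for 24 hours at 37 °C; nearly all actives have a fitted effect of over 55% in size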
Procedure, shortened: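 Human lymphoblastoid LYMP2-016 cells, 2500 per well, treated with compounds for 24 h at 37 C. Viability read as intracellular ATP by CellTiter-Glo luminescence after 30 min at room temperature; AC50 from Hill fits of concentration-response.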

[9] = Cell Viability - LYMP2-018 (AID 985); conditions: LYMP2-018 lymphoblastoid cells, viability (qHTS); series mostly up to 92.2 µM; also: nearly all actives have a fitted effect of over 50% in size
Procedure, shortened: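 2500 cells/well; 5 hr 37 C; cmpd 24 hr 37 C, complete medium; CellTiter-Glo 30 min RT; luminescence. Tetraoctylammonium bromide positive control. AC50 via Hill fit.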

[10] = Cell Viability - LYMP2-020 (AID 986); conditions: series mostly up to 92.2 µM; also: nearly all actives have a fitted effect of over 55% in size
Procedure, shortened: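 qHTS, 2500 cells/well; 5 hr then 24 hr compound exposure, 37 C; CellTiter-Glo luminescence after 30 min RT; ATP decrease taken as cytotoxicity; AC50 via Hill equation; tetraoctylammonium bromide positive control.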

Measured: Potency
Potency is read from the fitted curve at half-maximal effect.

CCn1cc(C(=O)O)c(=O)c2ccc(C)nc21
inactive: all assays above

O=c1c(-c2ccc(O)cc2)coc2cc(O)ccc12
not listed: [6]
inactive: all other assays above

CCCNC(=O)NS(=O)(=O)c1ccc(Cl)cc1
inactive: all assays above

CC1=C(/C=C/C(C)=C/C=C/C(C)=C/C(=O)Nc2ccc(O)cc2)C(C)(C)CCC1
active: [2] 50.1 µM | [3] 39.8 µM | [4] 50.1 µM | [5] 50.1 µM | [6] 39.8 µM | [7] 50.1 µM | [8] 63.1 µM | [9] 50.1 µM | [10] 50.1 µM

CN(C)CCC(c1ccccc1)c1ccccn1 (stereo not given)
inactive: all assays above

O=c1cc(-c2ccc(O)cc2)oc2cc(O)cc(O)c12
inactive: [7]

CC(=O)O[C@]1(C(C)=O)CC[C@H]2[C@@H]3C=C(Cl)C4=CC(=O)[C@@H]5C[C@@H]5[C@]4(C)[C@H]3CC[C@@]21C
inactive: all assays above

O=c1c(O)c(-c2ccc(O)cc2)oc2cc(O)cc(O)c12
inactive: all assays above

O=C(O)Cc1cccc2ccccc12
inactive: all assays above

O=c1[nH]cnc2c1ncn2[C@H]1CC[C@@H](CO)O1
inactive: all assays above

O=C(O)c1cc(O)c2c(c1)C(=O)c1cccc(O)c1C2=O
inactive: [5] | [6] | [7] | [8] | [9] | [10]

O=C1NC(=O)C(c2ccccc2)(c2ccccc2)N1
inactive: all assays above

CCCCC1C(=O)N(c2ccccc2)N(c2ccccc2)C1=O
inactive: all assays above

CC/C(=C(\c1ccccc1)c1ccc(OCCN(C)C)cc1)c1ccccc1
active: [1] 39.8 µM | [2] 50.1 µM | [3] 50.1 µM | [4] 50.1 µM | [5] 50.1 µM | [6] 50.1 µM | [7] 50.1 µM | [8] 39.8 µM | [9] 50.1 µM | [10] 50.1 µM

CC(=O)c1ccc(S(=O)(=O)NC(=O)NC2CCCCC2)cc1
inactive: all assays above
